# Laboratory results from PubChem BioAssay AID1159580 (chemical genetic matrix, 2015).
# Out of some 5,500 compounds screened, about 2,000 (36%) were called active. Roughly 18% stayed inconclusive and do not appear here. The list shows a part of the results. Unmarked numbers belong to inactive results. Cut-off read from the data, not from the text of the source: active = normalized growth mostly below about 0.91 (no sharp cut-off); inconclusive = no clear call, values can overlap the other calls; inactive = mostly above about 0.92.
# Experiment: chemical genetic growth profiling, strain panel (AID 1159580);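 note: tested at 20 µM; growth read once vehicle control cultures reached saturation at 30 °C; 1 = growth at the plate median or of vehicle wells; lower values mean less growth of the strain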
# Conditions: S. cerevisiae deletion strains, growth OD
compound,measurement,setting,value
Cc1nccc2c1[nH]c1ccccc12,normalized growth,"locus YAL013W, strain DEP1, hits give low values",1.01
same,normalized growth,"locus YAL021C, strain ccr4, hits give low values",0.956
same,normalized growth,"locus YAL026C, strain drs2, hits give low values",0.975
same,normalized growth,"locus YAL030W, strain snc1, hits give low values",0.992
same,normalized growth,"locus YAL040C, strain CLN3, hits give low values",1.11
same,normalized growth,"locus YBL061C, strain skt5, hits give low values",0.975
same,normalized growth,"locus YBR009C, strain hhf1, hits give low values",0.971
same,normalized growth,"locus YBR023C, strain chs3, hits give low values",0.974
same,normalized growth,"locus YBR171W, strain sec66, hits give low values",0.969
same,normalized growth,"locus YBR231C, strain swc5, hits give low values",0.972
same,normalized growth,"locus YBR279W, strain paf1, hits give low values",0.991
same,normalized growth,"locus YCL011C, strain gbp2, hits give low values",0.965
same,normalized growth,"locus YCL016C, strain dcc1, hits give low values",0.99
same,normalized growth,"locus YCL061C, strain MRC1 (second series), hits give low values",1.01
same,normalized growth,"locus YCL069W, strain vba3, hits give low values",0.977
same,normalized growth,"locus YCR088W, strain abp1, hits give low values",0.977
same,normalized growth,"locus YDL005C, strain med2, hits give low values",0.965
same,normalized growth,"locus YDL040C, strain nat1, hits give low values",0.983
same,normalized growth,"locus YDR001C, strain nth1, hits give low values",0.991
same,normalized growth,"locus YDR069C, strain doa4, hits give low values",0.941
same,normalized growth,"locus YDR137W, strain rgp1, hits give low values",0.967
same,normalized growth,"locus YDR159W, strain sac3, hits give low values",0.989
same,normalized growth,"locus YDR195W, strain ref2",1.03
same,normalized growth,"locus YDR297W, strain sur2, hits give low values",0.976
same,normalized growth,"locus YDR334W, strain swr1, hits give low values",0.971
same,normalized growth,"locus YDR335W, strain msn5, hits give low values",0.975
same,normalized growth,"locus YDR363W, strain ESC2, hits give low values",1
same,normalized growth,"locus YDR392W, strain spt3, hits give low values",0.963
same,normalized growth,"locus YEL003W, strain gim4, hits give low values",0.983
same,normalized growth,"locus YEL037C, strain rad23, hits give low values",0.983
same,normalized growth,"locus YEL061C, strain CIN8 (second series), hits give low values",0.944
same,normalized growth,"locus YER002W, strain NOP16, hits give low values",0.991
same,normalized growth,"locus YER015W, strain faa2, hits give low values",0.991
same,normalized growth,"locus YER016W, strain bim1, hits give low values",0.984
same,normalized growth,"locus YER111C, strain swi4, hits give low values",0.973
same,normalized growth,"locus YER155C, strain BEM2 (second series), hits give low values",0.954
same,normalized growth,"locus YFR010W, strain ubp6, hits give low values",0.955
same,normalized growth,"locus YGL167C, strain pmr1, hits give low values",0.996
same,normalized growth,"locus YGL173C, strain kem1, hits give low values",0.981
same,normalized growth,"locus YGL227W, strain vid30, hits give low values",0.976
same,normalized growth,"locus YGL240W, strain doc1, hits give low values",0.968
same,normalized growth,"locus YGL253W, strain hxk2, hits give low values",0.959
same,normalized growth,"locus YGR078C, strain PAC10, hits give low values",1.02
same,normalized growth,"locus YHR013C, strain ard1, hits give low values",0.951
same,normalized growth,"locus YHR027C, strain rpn1, hits give low values",0.996
same,normalized growth,"locus YHR030C, strain SLT2, hits give low values",1.05
same,normalized growth,"locus YHR079C, strain IRE1, hits give low values",1.06
same,normalized growth,"locus YHR142W, strain chs7, hits give low values",0.97
same,normalized growth,"locus YJL092W, strain hpr5, hits give low values",0.963
same,normalized growth,"locus YJL095W, strain BCK1 (second series), hits give low values",0.972
same,normalized growth,"locus YJL095W, strain BCK1, hits give low values",1.03
same,normalized growth,"locus YJL115W, strain asf1, hits give low values",0.975
same,normalized growth,"locus YJL129C, strain trk1, hits give low values",0.959
same,normalized growth,"locus YJL154C, strain vps35, hits give low values",0.981
same,normalized growth,"locus YJL164C, strain tpk1, hits give low values",0.993
same,normalized growth,"locus YJL166W, strain qcr8, hits give low values",0.972
same,normalized growth,"locus YJL187C, strain SWE1, hits give low values",0.962
same,normalized growth,"locus YJR066W, strain TOR1, hits give low values",0.972
same,normalized growth,"locus YKL160W, strain elf1, hits give low values",0.995
same,normalized growth,"locus YKR026C, strain gcn3, hits give low values",0.983
same,normalized growth,"locus YKR091W, strain srl3, hits give low values",0.973
same,normalized growth,"locus YLL001W, strain dnm1, hits give low values",0.977
same,normalized growth,"locus YLL026W, hits give low values",0.999
same,normalized growth,"locus YLL041C, strain sdh2, hits give low values",0.979
same,normalized growth,"locus YLR027C, strain aat2, hits give low values",0.995
same,normalized growth,"locus YLR113W, strain HOG1, hits give low values",1.04
same,normalized growth,"locus YLR221C, strain rsa3, hits give low values",0.971
same,normalized growth,"locus YLR258W, strain gsy2, hits give low values",0.991
same,normalized growth,"locus YLR262C, strain YPT6 (second series), hits give low values",0.956
same,normalized growth,"locus YLR320W, strain mms22, hits give low values",0.97
same,normalized growth,"locus YLR342W, strain FKS1, hits give low values",0.968
same,normalized growth,"locus YLR357W, strain rsc2, hits give low values",1.04
same,normalized growth,"locus YLR370C, strain arc18, hits give low values",0.968
same,normalized growth,"locus YLR384C, strain iki3, hits give low values",0.996
same,normalized growth,"locus YML120C, strain ndi1, hits give low values",0.982
same,normalized growth,"locus YMR058W, strain fet3, hits give low values",0.983
same,normalized growth,"locus YMR125W, strain sto1, hits give low values",1.02
same,normalized growth,"locus YMR129W, hits give low values",0.984
same,normalized growth,"locus YMR205C, strain PFK2, hits give low values",1.01
same,normalized growth,"locus YMR231W, strain pep5, hits give low values",0.977
same,normalized growth,"locus YMR307W, strain GAS1, hits give low values",1.01
same,normalized growth,"locus YNL071W, strain lat1, hits give low values",0.973
same,normalized growth,"locus YNL175C, strain NOP13, hits give low values",0.39 (active)
same,normalized growth,"locus YNL183C, strain NPR1, hits give low values",0.993
same,normalized growth,"locus YNL197C, strain WHI3, hits give low values",0.955
same,normalized growth,"locus YNL209W, strain ssb2, hits give low values",0.993
same,normalized growth,"locus YNL248C, strain rpa49, hits give low values",0.955
same,normalized growth,"locus YNL322C, strain KRE1 (second series), hits give low values",0.993
same,normalized growth,"locus YNL322C, strain KRE1, hits give low values",1.01
same,normalized growth,"locus YNR049C, strain mso1, hits give low values",0.976
same,normalized growth,"locus YOR001W, strain rrp6, hits give low values",0.943
same,normalized growth,"locus YOR070C, strain gyp1, hits give low values",0.98
same,normalized growth,"locus YOR080W, strain dia2, hits give low values",0.986
same,normalized growth,"locus YOR083W, strain WHI5 (second series), hits give low values",1.03
same,normalized growth,"locus YOR083W, strain WHI5, hits give low values",0.994
same,normalized growth,"locus YOR106W, strain vam3, hits give low values",0.958
same,normalized growth,"locus YOR231W, strain MKK1, hits give low values",1.06
same,normalized growth,"locus YOR265W, strain rbl2, hits give low values",0.972
same,normalized growth,"locus YOR270C, strain vph1, hits give low values",0.913
same,normalized growth,"locus YOR290C, strain snf2, hits give low values",0.994
same,normalized growth,"locus YPL051W, strain arl3, hits give low values",0.988
same,normalized growth,"locus YPL078C, strain atp4, hits give low values",0.972
same,normalized growth,"locus YPL106C, strain sse1, hits give low values",0.978
same,normalized growth,"locus YPL240C, strain hsp82, hits give low values",0.986
same,normalized growth,"locus YPL241C, strain CIN2, hits give low values",1.01
same,normalized growth,"locus YPL256C, strain CLN2, hits give low values",1.04
